Experimental data published in PubChem BioAssay AID1159580 (chemical genetic matrix, 2015).
“And” between values parts separate entries of the source, which are not always exact repeats. Equal values may be shown once. The whole screen tested about 5,500 compounds, of which about 2,000 (36%) were called active. Not shown: some 18% with an inconclusive outcome. Cut-off read from the data, not from the text of the source: active = normalized growth mostly below about 0.91 (no sharp cut-off); inconclusive = no clear call, values can overlap the other calls; inactive = mostly above about 0.92. The list shows a part of the results.

Assay: chemical genetic growth profiling, strain panel (AID 1159580);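 note: tested at 20 µM; growth read once vehicle control cultures reached saturation at 30 °C; 1 = growth at the plate median or of vehicle wells; lower values mean less growth of the strain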
Conditions: S. cerevisiae deletion strains, growth OD

Measured: normalized growth

O=C(O)[C@H](O)[C@@](O)(Cc1ccc(O)cc1)C(=O)O
inactive: locus YAL013W, strain DEP1, hits give low values 1.04 | locus YAL021C, strain ccr4, hits give low values 1 | locus YAL026C, strain drs2, hits give low values 1 | locus YAL030W, strain snc1, hits give low values 1.01 | locus YBL061C, strain skt5, hits give low values 1.01 | locus YBR009C, strain hhf1, hits give low values 1.01 | locus YBR021W, strain FUR4, hits give low values 1.02 | locus YBR023C, strain chs3, hits give low values 1.02 | locus YBR171W, strain sec66, hits give low values 1.02 | locus YBR229C, strain ROT2, hits give low values 1.02 | locus YBR231C, strain swc5, hits give low values 1.01 | locus YBR279W, strain paf1, hits give low values 1.01 | locus YCL011C, strain gbp2, hits give low values 1.01 | locus YCL016C, strain dcc1, hits give low values 1.02 | locus YCL029C, strain bik1, hits give low values 1.02 | locus YCL061C, strain MRC1, hits give low values 1.02 | locus YCL069W, strain vba3, hits give low values 1 | locus YCR088W, strain abp1, hits give low values 1.01 | locus YDL005C, strain med2, hits give low values 0.996 | locus YDL035C, strain GPR1, hits give low values 1.06 | locus YDL040C, strain nat1, hits give low values 1 | locus YDL074C, strain BRE1, hits give low values 1.06 | locus YDL101C, strain DUN1, hits give low values 1.03 | locus YDL134C, strain PPH21, hits give low values 1.02 | locus YDL185W, strain tfp1, hits give low values 0.992 | locus YDL192W, strain arf1, hits give low values 1.03 | locus YDR001C, strain nth1, hits give low values 1.02 | locus YDR069C, strain doa4, hits give low values 1.01 | locus YDR101C, strain arx1, hits give low values 1.02 | locus YDR137W, strain rgp1, hits give low values 1.03 | locus YDR159W, strain sac3, hits give low values 1 | locus YDR162C, strain NBP2, hits give low values 1.06 | locus YDR195W, strain ref2 0.989 | locus YDR297W, strain sur2, hits give low values 1.01 | locus YDR318W, strain mcm21, hits give low values 1.01 | locus YDR334W, strain swr1, hits give low values 1.01 | locus YDR335W, strain msn5, hits give low values 1 | locus YDR388W, hits give low values 1 | locus YDR392W, strain spt3, hits give low values 0.976 | locus YDR502C, strain sam2, hits give low values 0.995 | locus YEL003W, strain gim4, hits give low values 0.999 | locus YEL037C, strain rad23, hits give low values 1 | locus YEL061C, strain CIN8 (second series), hits give low values 0.999 | locus YER015W, strain faa2, hits give low values 1 | locus YER016W, strain bim1, hits give low values 1 | locus YER110C, hits give low values 0.992 | locus YER111C, strain swi4, hits give low values 1 | locus YER155C, strain BEM2 (second series), hits give low values 1.01 | locus YER155C, strain BEM2, hits give low values 1.01 | locus YER167W, strain BCK2, hits give low values 1.02 | locus YFR010W, strain ubp6, hits give low values 1.01 | locus YGL078C, strain dbp3, hits give low values 1.01 | locus YGL086W, strain mad1, hits give low values 1.01 | locus YGL167C, strain pmr1, hits give low values 1.01 | locus YGL173C, strain kem1, hits give low values 1.02 | locus YGL227W, strain vid30, hits give low values 1.01 | locus YGL240W, strain doc1, hits give low values 1.01 | locus YGL248W, strain PDE1, hits give low values 1.03 | locus YGL253W, strain hxk2, hits give low values 1.01 | locus YGR078C, strain PAC10, hits give low values 1.03 | locus YGR135W, strain pre9, hits give low values 0.987 | locus YGR252W, strain gcn5, hits give low values 0.966 | locus YHR013C, strain ard1, hits give low values 1.02 | locus YHR027C, strain rpn1, hits give low values 1.02 | locus YHR030C, strain SLT2, hits give low values 1.02 and 1.01 | locus YHR079C, strain IRE1 (second series), hits give low values 1 | locus YHR079C, strain IRE1, hits give low values 1 | locus YHR094C, strain hxt1, hits give low values 0.999 | locus YHR129C, strain ARP1, hits give low values 1.02 | locus YHR142W, strain chs7, hits give low values 1.02 | locus YHR200W, strain rpn10, hits give low values 0.996 | locus YIL066C, strain RNR3, hits give low values 1.04 | locus YIL073C, strain SPO22, hits give low values 1.05 | locus YIL125W, strain kgd1, hits give low values 1.02 | locus YIR030C, strain dcg1, hits give low values 1 | locus YJL092W, strain hpr5, hits give low values 1.02 | locus YJL095W, strain BCK1 (second series), hits give low values 1.01 | locus YJL095W, strain BCK1, hits give low values 1.05 and 1.01 | locus YJL115W, strain asf1, hits give low values 0.997 | locus YJL129C, strain trk1, hits give low values 1.03 | locus YJL134W, strain LCB3, hits give low values 1.02 | locus YJL154C, strain vps35, hits give low values 1 | locus YJL164C, strain tpk1, hits give low values 1.01 | locus YJL166W, strain qcr8, hits give low values 1.01 | locus YJL168C, strain set2, hits give low values 1 | locus YJL187C, strain SWE1 (second series), hits give low values 1.04 | locus YJL187C, strain SWE1, hits give low values 1.01 | locus YJR043C, strain POL32, hits give low values 1.06
